In the library only some 22% were active in any assay of this set; here they are far more common.
Pf growth 96h = Primary qHTS for delayed death inhibitors of the malarial parasite plastid, 96 hour incubation | Potency, µM (titrated, usually from 28.7 µM), for the others: at the highest dose activity change, negative = inhibition, actives largely listed as inhibitors | AID 504834, 2011 | P. falciparum luciferase reporter growth, 96 h | actives 6.9% (n = 320,000); also: potency is read from the fitted curve at half-maximal effect; % is scaled to controls: 0 for no effect and ±100 for the full control effect
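P. falciparum expressing integrated firefly luciferase grown in erythrocytes (2% hematocrit, 0.05% parasitemia final) with compounds for 96 hours at 37 C, 5% CO2. Growth inhibition read as loss of luminescence after adding luciferase detection reagent.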
LmPK inh = qHTS Assay for Inhibitors of Leishmania Mexicana Pyruvate Kinase (LmPK) | purified LmPK, Kinase-Glo ATP luminescence, 1 h | Potency, µM (titrated, usually from 57.5 µM), inactives show top-dose activity change, negative = inhibition, most hits filed as inhibitors | actives 0.37% (n = 290,000); also: potency is read from the fitted curve at half-maximal effect; % is scaled to controls: 0 for no effect and ±100 for the full control effect
Target sequence (Q27686 whole entry, looked up): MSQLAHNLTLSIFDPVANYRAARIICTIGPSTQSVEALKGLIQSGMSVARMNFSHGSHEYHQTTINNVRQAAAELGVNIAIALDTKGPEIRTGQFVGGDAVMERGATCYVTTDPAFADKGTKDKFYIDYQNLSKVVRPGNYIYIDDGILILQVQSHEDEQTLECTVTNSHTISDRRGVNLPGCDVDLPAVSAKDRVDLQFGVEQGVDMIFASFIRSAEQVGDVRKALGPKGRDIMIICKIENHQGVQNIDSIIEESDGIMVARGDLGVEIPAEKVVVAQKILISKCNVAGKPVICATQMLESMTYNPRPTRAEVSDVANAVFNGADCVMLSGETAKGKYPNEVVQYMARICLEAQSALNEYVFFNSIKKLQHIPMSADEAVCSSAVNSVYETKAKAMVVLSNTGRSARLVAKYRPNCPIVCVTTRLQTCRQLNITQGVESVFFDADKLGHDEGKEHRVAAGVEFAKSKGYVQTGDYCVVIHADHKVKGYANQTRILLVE
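In 50 mM imidazole pH 7.2 with 7 mM MgCl2, LmPK (0.1 nM) turned over PEP (0.5 mM) and ADP (0.1 mM) for 1 h at room temperature. Luciferase read-out of ATP.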
Shiga toxin inh = A qHTS for Small Molecule Inhibitors of Shiga Toxin; Vero cells, Shiga toxin protein synthesis inhibition reporter; inhibition, % at 38.7 µM; actives 9.2% (n = 290,000); in the data active = inhibition mostly above about 28%, no sharp cut-off; inactive = mostly below about 43%; also: 0% is about no effect
Pf growth 48h = Primary qHTS for delayed death inhibitors of the malarial parasite plastid, 48 hour incubation | P. falciparum luciferase growth in erythrocytes, 48 h | Potency, µM (top dose mostly 28.7 µM), for inactives: at the top dose activity change, negative = inhibition, most hits filed as inhibitors | actives 5.9% (n = 310,000) | AID 504832, 2011; also: potency is read from the fitted curve at half-maximal effect; % is scaled to controls: 0 for no effect and ±100 for the full control effect
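Cell-based growth assay: transgenic P. falciparum expressing firefly luciferase, cultured in red cells within RPMI 1640 containing 0.5% w/v Albumax, 24 mM bicarbonate and gentamycin. A drop in luciferase activity indicates inhibition.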
Cycloheximide cs = Cycloheximide Counterscreen for Small Molecule Inhibitors of Shiga Toxin; actives 12% (n = 300,000); max response, %; cell reporter, cycloheximide protein synthesis inhibition counterscreen; in the data active = max response mostly above about 13%, no sharp cut-off; inactive = mostly below about 14%; also: read at 38.3 µM for the half of the compounds with a filed dose; 0% is about no effect
* = called active by the depositor. Unless noted, calls follow the shape of the dose curve; as a rule, active = well fitted inhibition curve with a large enough effect; inconclusive = small, poorly fitted or top-dose-only effect, or another doubt; inactive = no such curve, though single readings can be large or run the other way.

CCCN(CCC)C(=O)CC(c1ccccc1)C1CCOC(C)(C)C1 (configuration not stated) was read as Pf growth 96h -32.3%, LmPK inh 2.6%, Shiga toxin inh 9.6, Pf growth 48h inconclusive and Cycloheximide cs -1.4.
`CC(C)c1cc(C(=O)NCc2ccco2)no1` gave Pf growth 96h 25.0%, LmPK inh 3.4%, Shiga toxin inh 66.3*, Pf growth 48h 96.3% and Cycloheximide cs 41.8*.
Screening CCOC(=O)C1(Cc2ccccc2)CCCN(C2CCN(C(C)=O)CC2)C1 (configuration not stated) returned Pf growth 96h inconclusive, LmPK inh -0.3%, Shiga toxin inh -2.8, Pf growth 48h inconclusive and Cycloheximide cs -1.3.
O=C(N/N=C/c1c(O)n(-c2ccccc2Cl)c(=O)c2ccccc12)c1cccnc1 was read as Pf growth 96h inconclusive, LmPK inh 3.8%, Shiga toxin inh -16.8, Pf growth 48h inconclusive and Cycloheximide cs -3.0.
Screening Cc1cc(NC(=O)COc2cccc3cccnc23)no1 returned Pf growth 96h -20.7%, LmPK inh -1.9%, Shiga toxin inh active, Pf growth 48h inconclusive and Cycloheximide cs 33.0*.
CCCc1nc2ccccc2n1CCOc1ccccc1 was read as Pf growth 96h 4.15µM*, LmPK inh 1.4%, Shiga toxin inh -16.1 and Cycloheximide cs 1.3.
`CCc1cccc(C)c1NC(=O)COC(=O)C1CCN(S(=O)(=O)c2ccccc2)CC1` gave Pf growth 96h 0.0% and Pf growth 48h -14.4%.
CCN(CC)S(=O)(=O)c1ccc(C)c(NC(=O)COC(=O)CCC(=O)c2cccs2)c1 was read as Pf growth 96h -10.1% and Pf growth 48h 0.7%.
Screening Cc1nc2nc(COc3ccccc3)nn2c(C)c1Cl returned LmPK inh -0.4%, Shiga toxin inh -7.0, Pf growth 48h 8.0% and Cycloheximide cs 0.5.
`COc1ccc(CNc2cc(C)ccn2)c(O)c1` gave Pf growth 96h 15.4%, LmPK inh 4.0%, Shiga toxin inh 79.5* and Cycloheximide cs 25.3*.
For c1ccc2cc(OCCOCCOc3ccc4ccccc4c3)ccc2c1 the results were Pf growth 96h 9.8%, LmPK inh 6.6%, Shiga toxin inh -4.5, Pf growth 48h 37.2% and Cycloheximide cs 2.0.
`CCOC(=O)N=S(N)(=O)c1ccc(Cl)cc1` (configuration not stated) gave Pf growth 96h inconclusive, LmPK inh 5.3%, Shiga toxin inh -6.0, Pf growth 48h 1.2% and Cycloheximide cs 9.8.
Screening N#Cc1nc(-c2ccc(F)cc2)oc1NCCCn1ccnc1 returned Pf growth 96h -29.4%, LmPK inh -1.1%, Shiga toxin inh 41.8*, Pf growth 48h -16.8% and Cycloheximide cs 39.2*.
O=C(Cc1ccccc1[N+](=O)[O-])OCC(=O)c1c[nH]c2ccccc12 was read as Pf growth 96h 18.9% and Pf growth 48h 37.5%.
Screening CCN(CC)CCCN(Cc1cc2cc3c(cc2[nH]c1=O)OCO3)C(=S)Nc1ccc(OC)cc1 returned Pf growth 96h -16.5%, LmPK inh -0.1%, Shiga toxin inh 12.4, Pf growth 48h inconclusive and Cycloheximide cs -0.6.
`CC(C)(C)c1ccc(S(=O)(=O)N2CCN(CC(=O)N3CC(=O)Nc4ccccc43)CC2)cc1` gave Pf growth 96h inconclusive and Pf growth 48h 11.7µM*.
Cc1nn(C)c(C)c1NC(=O)COc1ccc(Cl)cc1 was read as Pf growth 96h 2.0% and Pf growth 48h -0.7%.
Screening CCN(CC)c1ccc(/C=N/N2C(=O)c3ccccc3C2=O)cc1 returned Pf growth 96h -2.4%, LmPK inh -11.0%, Shiga toxin inh 23.9, Pf growth 48h 1.9% and Cycloheximide cs 7.2.
`COc1cccc(CC2(CO)CCCN(Cc3ccc(OC)c(C)c3OC)C2)c1` (configuration not stated) gave Pf growth 96h inconclusive, LmPK inh 6.9%, Pf growth 48h inconclusive and Cycloheximide cs -4.2.
Screening CCc1ccc(-c2cc(C)no2)cc1S(=O)(=O)NCCc1ccc(OC)c(OC)c1 returned Pf growth 96h 11.7µM*, LmPK inh 9.6%, Shiga toxin inh -0.6, Pf growth 48h 0.0% and Cycloheximide cs 1.4.
Screening CCOC(=O)c1c(C)sc2c1N(C(=O)CCl)c1cc(Cl)ccc1S2 returned Pf growth 96h 14.7µM*, LmPK inh 2.7%, Shiga toxin inh -18.9, Pf growth 48h inconclusive and Cycloheximide cs -5.3.
CSc1nc(-c2ccc(Cl)cc2)nn1C(=O)c1ccccc1 was read as Pf growth 96h 1.31µM*, LmPK inh -7.5%, Shiga toxin inh 112.5*, Pf growth 48h 98.7% and Cycloheximide cs 24.2*.
`COc1ccc(-c2[nH]c3ccccc3c2SCCNC(=O)c2cc3ccccc3oc2=O)cc1` gave Pf growth 96h 9.28µM*, LmPK inh 0.4%, Shiga toxin inh -12.1, Pf growth 48h -18.5% and Cycloheximide cs -2.4.
`S=c1[nH]nc(CSCCOc2ccc(Cl)cc2Cl)o1` gave Pf growth 96h 24.6%, LmPK inh 5.7%, Shiga toxin inh 18.2, Pf growth 48h 9.3% and Cycloheximide cs 8.9.
O=C(Cn1nnc(-c2ccc(NC(=O)c3ccccc3F)cc2)n1)NCc1ccc(F)cc1 was read as Pf growth 96h 57.3%, LmPK inh 2.2%, Shiga toxin inh 21.2, Pf growth 48h 40.9% and Cycloheximide cs 11.8.
Screening CCOC(=O)c1oc2nc3c(cc2c1N)CCCC3 returned Pf growth 96h 11.7µM*, LmPK inh -26.9%, Shiga toxin inh 77.0*, Pf growth 48h 202.8% and Cycloheximide cs 50.3*.
`CC1(C)CC(=O)c2sc(NS(C)(=O)=O)nc2C1` gave Pf growth 96h 5.1%, LmPK inh -2.3%, Shiga toxin inh -3.5, Pf growth 48h 0.1% and Cycloheximide cs -3.7.
O=C(/C=C/c1ccc(Cl)cc1Cl)N1CCc2ccccc21 was read as Pf growth 96h 353.1%, LmPK inh -18.0%, Shiga toxin inh 61.2*, Pf growth 48h 407.2% and Cycloheximide cs 31.7*.
`O=C(COC(=O)c1cccs1)NC12CC3CC(CC(C3)C1)C2` gave Pf growth 96h -11.9%, LmPK inh 3.6%, Shiga toxin inh 67.6, Pf growth 48h 19.9% and Cycloheximide cs 28.9*.

Screening results from PubChem BioAssay.
